Here are results for 63 compounds from PubChem BioAssay AID2685 (National Center for Advancing Translational Sciences (NCATS), 2010).

Where “and” joins values, the source holds several entries; their conditions need not be identical. Equal entries are not always repeated. The whole screen tested about 320,000 compounds, of which about 2,100 (0.66%) were called active. About 53% were inconclusive and are not listed. Calls follow the shape of the dose curve; as a rule, active = well fitted inhibition curve with a large enough effect in the signal ratio, with a control signal flat (not every such curve was filed as active); inconclusive = small, poorly fitted or top-dose-only effect, or effect the other way, or a change in a side signal; inactive = flat fitted curve, though single readings scatter; the % refers to the signal ratio. This excerpt belongs to a sample that is enriched for actives.
Potency is read from the fitted curve at half-maximal effect.

The nature of the experiment: qHTS Assay for Lipid Storage Modulators in Drosophila S3 Cells.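 As to cell number change: cells counted by Cell Tracker Red CMTPX staining in the red channel.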 As to lipid storage change, negative = inhibition: % is scaled to controls: 0 for no effect and ±100 for the full control effect. Conditions: BODIPY lipid droplet fluorescence, 18-24 h, cells fed with added oleic acid; cell number change: measured here: cell count max response; series mostly up to 46.1 µM. The essentials: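 Drosophila S3 cells loaded with oleic acid (400 uM, as added) and compounds at several concentrations; lipid droplets imaged by 488-nm laser-scanning cytometry, 500–530 nm intensity and object ratio to cell channel. Percent activity normalized to 20 uM Triacsin C.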
Turning to `Oc1cccc(/C=N/Nc2ccc(Cl)nn2)c1`, the Potency result was “inactive” and the cell number change was 0.54%.

Take `COc1cc(/C=C2\SC(N3CCc4ccccc4C3)=NC2=O)cc(OC)c1OC`: the Potency result was “inactive” and the cell number change was found to be 4.12%.

On to `COc1ccc(-n2c(C)ccc2-c2ccccc2)cn1`, for which the Potency is 14.6 µM (active) and the cell number change worked out at 3.52%.

For the compound `COc1ccc(Cc2nnc(SCC(=O)Nc3cc(Cl)ccc3C)[nH]c2=O)cc1`, the Potency result was “inactive” and the cell number change came out at -4.71%.

For the compound `Cc1noc(C)c1COc1ccccc1C(=O)N(C)Cc1ccc(F)cc1`, the cell number change is -12.5% and the lipid storage change, negative = inhibition is 19.1% [at 0.0737 µM] (inactive).

As for `CCOc1ccc(N(CC(=O)Nc2ccc(C)cc2)S(=O)(=O)c2c(C)[nH]c(=O)[nH]c2=O)cc1`, the Potency entry was “inactive” and the cell number change was -18.6%.

For the compound `CCOC(=O)[C@@H]1[C@H]2COc3ccccc3[C@@H]2N2C(=O)N(c3ccc(F)cc3)C(=O)[C@@]12C`, the Potency entry is “inactive” and the cell number change was -1.5%.

`CC(C)(C)C1CCc2c(sc(NC(=O)CSc3nnc(-c4ccccc4)o3)c2C#N)C1` (configuration not stated): the Potency was 4.11 µM (active) and the cell number change was determined as -0.658%.

Turning to `COc1cccc(/C=N/N(C)C2=NS(=O)(=O)c3ccccc32)c1O`, the Potency result is “inactive” and the cell number change is 12.6%.

`O=C(NCCN1CCCC1)C1CCN(S(=O)(=O)N2CCC3(CC2)OCCO3)CC1`: the Potency was 29.1 µM (active) and the cell number change is -14.5%.

With `COc1ccc(CCNC(=O)COc2nncc3ccccc23)cc1`, the Potency entry is “inactive” and the cell number change was found to be -8.53%.

Turning to `COc1ccc(S(=O)(=O)NCCc2c[nH]c3ccc(Cl)cc23)cc1`, the Potency is 20.6 µM (active).

Turning to `CN1CCN(c2nc(-c3cccnc3)nc3scc(-c4ccccc4)c23)CC1`, the Potency entry was “inactive”.

With `O=C(CSc1nc2ccccc2[nH]1)N1CCCCC1`, the Potency result was “inactive” and the cell number change was 1.09%.

With `CCCCn1c(=O)[nH]c(=O)c2c1nc(-c1cccc(OC)c1)n2C`, the Potency entry was “inactive” and the cell number change is -6.05%.

With `O=C(CN1C(=O)c2ccccc2C1=O)Nc1ccc(-c2nc3ccccc3o2)cc1`, the Potency entry was “inactive”.

Take `CC(=O)N[C@H](C(=O)N[C@@H](C)C(=O)N[C@H](C#N)CC(=O)O)C(C)C`: the Potency entry is “inactive” and the cell number change worked out at 8.31%.

For the compound `Cc1ccc(C(CNC(=O)Nc2ccccc2)N2CCN(C)CC2)cc1` (configuration not stated), the Potency is 7.31 µM (active) and the cell number change was found to be 20.2%.

On to `CCOC(=O)COc1ccc(Br)cc1/C=C/c1[nH]c(=O)[nH]c(=O)c1[N+](=O)[O-]`, for which the Potency result was “inactive” and the cell number change was found to be -18.1%.

For the compound `O=C(CCN1C(=O)/C(=C/c2ccccc2Cl)SC1=S)Nc1ccccn1`, the Potency was 20.6 µM (active) and the cell number change worked out at -0.66%.

On to `COc1ccc(C(=O)Nc2cc3c(cc2OC)CCCC3)cc1Br`, for which the Potency entry is “inactive” and the cell number change is -12.7%.

`Cc1cc(C(=O)Nc2ccncc2)ccc1[N+](=O)[O-]`: the Potency result is “inactive” and the cell number change worked out at -15%.

For the compound `CC(Sc1cccc(C(F)(F)F)c1)C(=O)NC(N)=O` (configuration not stated), the Potency result was “inactive” and the cell number change was determined as 10.6%.

For `S=C(NCc1ccccc1)NCc1cccc(Cl)c1`, the Potency result was “inactive” and the cell number change came out at 7.23%.

Turning to `O=C(CN(Cc1ccc(F)cc1)C(=O)c1csnn1)NC1CCCC1`, the Potency entry was “inactive” and the cell number change is 10.5%.

With `COc1ccc(NC(=O)c2ccc(S(=O)(=O)N3CCCCC3)cc2)c(OC)c1`, the Potency entry is “inactive” and the cell number change was determined as -34.1%.

Regarding `CCCN(CCC(=O)Nc1ccccc1F)CC1CC1`, the Potency entry was “inactive” and the cell number change was 22.5%.

Take `O=C(O)CN1C(=O)C(=O)N(Cc2ccccc2F)C1=O`: the Potency result was “inactive” and the cell number change was determined as 9.39%.

`CCn1c2ccccc2c2nc3cc(C(=O)O)ccc3nc21`: the Potency was 0.58 µM (active) and the cell number change was -24.2%.

In the case of `CC1CCN(C(=O)c2ccc3c(Cl)c4c(nc3c2)CCCC4)CC1`, the Potency result was “inactive” and the cell number change is 2.72%.

As to `Cc1ccc(C)c(CN2CCC(CNC(=O)Nc3cccc(Cl)c3C)CC2)c1`, the Potency is 25.9 µM (active) and the cell number change came out at -2.78%.

For `CCc1cccc(NC(=O)C2CCCN(S(=O)(=O)c3ccc4[nH]c(=O)ccc4c3)C2)c1` (configuration not stated), the Potency entry is “inactive” and the cell number change is 16%.

With `CC(C)CC(c1nnnn1C1CCCC1)N1CCN(C(=O)c2ccco2)CC1` (configuration not stated), the Potency result is “inactive” and the cell number change was -2.29%.

For the compound `CCc1ccc(-c2cc(C)no2)cc1S(=O)(=O)NCc1ccccc1OC`, the Potency entry is “inactive” and the cell number change was 2.29%.

Consider `CN(C)S(=O)(=O)c1cc(NC(=O)COC(=O)CCc2ccccc2)ccc1Cl`, for which the Potency result was “inactive” and the cell number change is 11.3%.

On to `CC(C)(C)C(=O)/C=c1\s/c(=C\c2ccc(-c3ccc([N+](=O)[O-])cc3)o2)c(=O)n1CC(=O)NC(N)=O`, for which the Potency is 1.03 µM (active) and the cell number change was -31.4%.

`Cc1cc(C)cc(OCCNC(=O)c2ccc(Br)cc2)c1`: the Potency entry is “inactive” and the cell number change was found to be 5.31%.

On to `CC(=O)c1ccc(NC(=O)Cn2cnc(S(=O)(=O)N3CCOCC3)c2)cc1`, for which the Potency entry was “inactive” and the cell number change was -2.31%.

Regarding `CCN(CC)C(=O)CSc1nc(-c2cccs2)cc(-c2cccs2)c1C#N`, the Potency is 14.6 µM (active) and the cell number change is -14%.

On to `O=C(c1ccccc1Cl)N1CCC(c2nc3c(nnn3Cc3ccco3)c(=O)[nH]2)CC1`, for which the Potency result was “inactive” and the cell number change is -9.84%.

Consider `CN(C(=O)C1CCOC1)c1nnc(-c2ccncc2)s1` (configuration not stated), for which the Potency entry was “inactive”.

Take `CCCn1nc(C(=O)N2CCc3ccccc3C2)c2ccccc2c1=O`: the Potency entry is “inactive” and the cell number change is -8.58%.

Take `Cc1ccc2nc(-c3ccc4c(c3)NC(=O)CO4)cn2c1`: the Potency result is “inactive” and the cell number change is 4.69%.

As for `CCN(CC)S(=O)(=O)c1cc(NC(=O)CNc2cccc(S(=O)(=O)N3CCOCC3)c2)ccc1C`, the Potency was 2.06 µM (active) and the cell number change was -23.6%.

For `O=C(CCCc1ccccc1)NCCc1ccccc1`, the Potency entry was “inactive” and the cell number change is 1.1%.

For `CC(=O)Nc1ccc(/C=C(\C#N)C(=O)NC2CCCCC2)cc1`, the Potency is 20.6 µM (active) and the cell number change stood at 6.15%.

Consider `Cc1ccc(NC(=O)CCNS(=O)(=O)c2ccc3[nH]c(=O)oc3c2)c(Cl)c1`, for which the Potency result is “inactive” and the cell number change was -2.47%.

For the compound `CCc1ccc(NC(=S)N(CCN2CCOCC2)Cc2ccccc2F)cc1`, the Potency entry is “inactive” and the cell number change is 13.9%.

Turning to `COc1cccc(CN2CC(C(=O)NCCCn3cccn3)CCC2=O)c1` (configuration not stated), the Potency result was “inactive” and the cell number change is 0.348%.

Turning to `O=C(Nc1ccc(F)cc1)C1CCCN(S(=O)(=O)c2ccc3[nH]c(=O)ccc3c2)C1` (configuration not stated), the Potency entry is “inactive” and the cell number change was 23.9%.

Turning to `COc1ccc(NC(C)=O)cc1S(=O)(=O)Nc1ccc(OCc2ccccc2)cc1`, the Potency entry is “inactive” and the cell number change is -6.41%.

`COCc1nnc(NS(=O)(=O)c2ccc(F)cc2)s1`: the Potency result is “inactive” and the cell number change was determined as -4.6%.

Take `Cc1c(C)c2c(OCC(=O)NCc3ccco3)cc3c(c2oc1=O)CCC(C)(C)O3`: the Potency entry is “inactive” and the cell number change was found to be 6.15%.

Take `CCc1nc2ccc(C(=O)NCCc3ccco3)cc2nc1CC`: the Potency was 6.51 µM (active) and the cell number change came to 5.81%.

Turning to `NC(=O)CC(NC(=O)Cc1ccc(Br)cc1)c1ccc(NCCc2ccc(Cl)cc2)c([N+](=O)[O-])c1` (configuration not stated), the Potency entry is “inactive” and the cell number change amounted to -9.69%.

`Cn1cccc1/C=N/NC(=O)CSc1nc2ccccc2[nH]1`: the Potency result is “inactive” and the cell number change was 5.5%.

For `CCCOc1ccc(N2C(=O)CC(N3CCOCC3)C2=O)cc1` (configuration not stated), the Potency result is “inactive” and the cell number change stood at 5.36%.

`C[C@]12C=CC(=O)C=C1CC[C@@H]1[C@@H]2C(=O)C[C@@]2(C)[C@H]1CC[C@]2(O)C(=O)CO`: the Potency result was “inactive”; the cell number change was 21.3% and -3.16%.

For the compound `CCCOC(=O)c1ccc(NC(=O)C2C3CCC(C3)C2C(=O)O)cc1` (configuration not stated), the Potency entry is “inactive” and the cell number change is 2.97%.

In the case of `O=C(/C=C/Nc1ccc(Br)cn1)c1cccc(OC(F)F)c1`, the Potency entry was “inactive” and the cell number change was 16.6%.

For the compound `COc1ccccc1Nc1nnc(SCC(=O)NC2CC2)s1`, the Potency result is “inactive” and the cell number change is -14.3%.

In the case of `COc1ccc(CC(=O)N/N=C(\C)CC(=O)Nc2ccc3c(c2)OCCO3)cc1OC`, the Potency entry was “inactive” and the cell number change is -9.52%.

On to `Cc1cc(NC(=O)CSc2nc(=O)n3cc(Cl)ccc3n2)no1`, for which the cell number change is 13.5% and the lipid storage change, negative = inhibition is 0.863% [at 0.0737 µM] (inactive).
